Bioassay records: PubChem, The Scripps Research Institute Molecular Screening Center
An excerpt weighted towards active compounds, which were near 2.9% of everything screened.
ZTA counter – blocks Epstein-Barr virus ZTA, an EBNA-1 counter-screen; P03206; ZTA-DNA binding, fluorescence polarization; inhibition, % at 11 µM; 320,000 tested, 0.15% active; in the data active = inhibition above about 33%
Target sequence (P03206 whole entry, looked up): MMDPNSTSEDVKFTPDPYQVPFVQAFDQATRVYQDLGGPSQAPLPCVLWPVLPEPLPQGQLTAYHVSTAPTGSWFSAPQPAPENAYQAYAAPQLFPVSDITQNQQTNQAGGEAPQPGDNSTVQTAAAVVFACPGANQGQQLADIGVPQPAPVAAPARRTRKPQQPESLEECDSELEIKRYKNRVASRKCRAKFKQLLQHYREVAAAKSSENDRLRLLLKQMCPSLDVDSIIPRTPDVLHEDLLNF
PAFAH1B2 FP inh – blocks human PAF acetylhydrolase 1b catalytic subunit 2; inhibition, % at 3.39 µM; recombinant PAFAH1B2, FP-rhodamine activity probe, fluorescence polarization; 340,000 tested, 1.2% active; P68402;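 active = inhibition above the mean of all tested compounds plus 3 SD, cut at about 24% in these data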;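 also: 0% = enzyme with DMSO and 100% = wells lacking PAFAH1B2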
PAFAH1B3 inh – PAFAH1B3 (human) inhibition; Q15102; recombinant PAFAH1B3, FP-rhodamine probe, fluorescence polarization; inhibition, % at 3.39 µM; 340,000 tested, 0.28% active; AID 492972;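 active = inhibition above the screen-wide average of all tested compounds plus 3 SD, cut at about 25% in these data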;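 also: 0% = enzyme with DMSO only and 100% = wells lacking PAFAH1B3 protein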
Target sequence (Q15102 whole entry, looked up): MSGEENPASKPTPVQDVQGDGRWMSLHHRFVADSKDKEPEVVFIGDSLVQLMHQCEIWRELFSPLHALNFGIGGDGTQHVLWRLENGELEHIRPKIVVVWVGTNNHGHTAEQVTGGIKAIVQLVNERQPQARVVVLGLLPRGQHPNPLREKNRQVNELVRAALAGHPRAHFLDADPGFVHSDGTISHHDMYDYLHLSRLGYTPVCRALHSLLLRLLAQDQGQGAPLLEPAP
PAFAH2 inh – PAFAH2 (human) inhibition; Q99487; recombinant PAFAH2, FP-rhodamine activity probe, fluorescence polarization; inhibition, % at 3.39 µM; 340,000 tested, 0.99% active; AID 492956;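 active = inhibition above the mean over all tested compounds plus 3 SD, cut at about 30% in these data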;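 also: inhibitors block probe labeling of enzyme so polarization drops; 0% = enzyme with DMSO and 100% = wells lacking PAFAH2 protein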
EBNA-1 inhibitor – blocks EBNA-1 binding to DNA; AID 1950; 300,000 tested, 0.34% active; inhibition, % at 14.8 µM; EBNA-1 DNA binding, fluorescence polarization; in the data active = inhibition above about 28%
pPAFAH inh – inhibitors of human plasma PAF acetylhydrolase (pPAFAH) | Q13093 | recombinant pPAFAH, FP-rhodamine probe fluorescence polarization | inhibition, % at 3.39 µM | 330,000 tested, 1.5% active;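 active = inhibition above the mean inhibition across the screen plus 3 SD, cut at about 25% in these data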;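 also: inhibitors block binding of the rhodamine activity-based probe so polarization drops; 0% = enzyme with DMSO and 100% = wells lacking pPAFAH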
pPAFAH confirm – pPAFAH (human) inhibition, confirmed. 2,300 tested, 72% active. inhibition, % at 3.39 µM. shares compounds with pPAFAH inh. recombinant pPAFAH, FP-Rh probe fluorescence polarization. AID 463230;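 active = mean inhibition of the triplicate above the hit cutoff set for the earlier primary screen, cut at about 25% in these data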;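 also: 0% = enzyme with DMSO and 100% = wells lacking pPAFAH enzyme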
PAFAH2 confirm – confirmation of human PAFAH2 inhibitors; shares compounds with PAFAH2 inh; recombinant PAFAH2, FP-rhodamine activity probe, fluorescence polarization; inhibition, % at 3.39 µM; 2,300 tested, 65% active; AID 493030;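 active = mean inhibition over three repeats above a set limit taken from the earlier primary screen, cut at about 30% in these data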;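 also: inhibitor blocks binding of rhodamine activity probe so polarization falls; 0% = enzyme with DMSO and 100% = wells lacking PAFAH2 protein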
Active calls of the source: *.

How did O=C(O)C(Cc1cnc[nH]1)NS(=O)(=O)c1ccc(Cl)cc1 (configuration not stated) do in these assays?
ZTA counter: -5; PAFAH1B2 FP inh: 3; PAFAH1B3 inh: 8; PAFAH2 inh: 0; EBNA-1 inhibitor: 2; pPAFAH inh: 4

What do the screens show for `C[C@]12CCC(=O)C(O)=C1CC[C@@H]1[C@@H]2CC[C@]2(C)C(=O)CC[C@@H]12`?
ZTA counter: 8; PAFAH1B2 FP inh: -1; PAFAH1B3 inh: 11; PAFAH2 inh: -6; EBNA-1 inhibitor: 9; pPAFAH inh: 2

How did CCOC(=O)C(=CNc1ccc(C(O)(C(=O)OCC)C(F)(F)F)cc1C)C(=O)OCC (configuration not stated) do in these assays?
ZTA counter: -3; PAFAH1B2 FP inh: -12; PAFAH1B3 inh: 3; PAFAH2 inh: -1; EBNA-1 inhibitor: 4; pPAFAH inh: 6

Results for O=C(COC(=O)Cc1ccccc1)Nc1cc(S(=O)(=O)N2CCOCC2)ccc1N1CCCC1 ?
ZTA counter: -2; PAFAH1B2 FP inh: 4; PAFAH1B3 inh: 2; PAFAH2 inh: 9; EBNA-1 inhibitor: 4; pPAFAH inh: 39*; pPAFAH confirm: 39*

How did c1csc(CN2CCNCC2)c1 do in these assays?
ZTA counter: 0; PAFAH1B2 FP inh: -1; PAFAH1B3 inh: 4; PAFAH2 inh: 9; EBNA-1 inhibitor: -7; pPAFAH inh: -2

What do the screens show for `O=C(C1CC(c2ccc(Cl)c(Cl)c2)=NO1)N1CCC2(CC1)OCCO2` (configuration not stated)?
ZTA counter: 4; PAFAH1B2 FP inh: 3; PAFAH1B3 inh: 2; PAFAH2 inh: 41*; EBNA-1 inhibitor: -2; pPAFAH inh: 61*; pPAFAH confirm: 50*

Results for C[C@H](NC(=O)N1C[C@H]2C[C@@H](C1)c1cccc(=O)n1C2)C(=O)Nc1cccc(F)c1 ?
ZTA counter: 4; PAFAH1B2 FP inh: 4; PAFAH1B3 inh: 14; PAFAH2 inh: -1; EBNA-1 inhibitor: -7; pPAFAH inh: 4

What do the screens show for `OC1(CN2CCOCC2)C2CC3CC(C2)CC1C3` (configuration not stated)?
ZTA counter: -4; PAFAH1B2 FP inh: 6; PAFAH1B3 inh: 4; PAFAH2 inh: 4; EBNA-1 inhibitor: -11; pPAFAH inh: 3

Results for COc1ccc2nc3oc(C(=O)N4CCC5(CC4)OCCO5)cc3cc2c1 ?
ZTA counter: -9; PAFAH1B2 FP inh: 2; PAFAH1B3 inh: 7; PAFAH2 inh: 4; EBNA-1 inhibitor: 12; pPAFAH inh: 44*; pPAFAH confirm: 36*

Results for CN1Cc2cnnn2-c2ccccc2C1c1ccccc1 (configuration not stated) ?
PAFAH1B2 FP inh: 7; PAFAH1B3 inh: 9; PAFAH2 inh: 1

Results for COc1cc(C=C2C(=O)NC(=O)NC2=O)ccc1OS(=O)(=O)c1ccccc1[N+](=O)[O-] ?
ZTA counter: 25; PAFAH1B2 FP inh: 3; PAFAH1B3 inh: 6; PAFAH2 inh: 0; EBNA-1 inhibitor: 4; pPAFAH inh: 7

Results for CCc1cc(=O)oc2cc(OCC(=O)N3C[C@H]4C[C@@H](C3)c3cccc(=O)n3C4)c(Cl)cc12 ?
ZTA counter: -5; PAFAH1B2 FP inh: 4; PAFAH1B3 inh: 8; PAFAH2 inh: 6; EBNA-1 inhibitor: 1; pPAFAH inh: 1

How did C=CCOC(=O)C1C(C(=O)O)C2(Cl)C(Cl)=C(Cl)C1(Cl)C2(Cl)Cl (configuration not stated) do in these assays?
PAFAH1B2 FP inh: 21; PAFAH1B3 inh: 8; PAFAH2 inh: 31*; PAFAH2 confirm: 21

What do the screens show for `CCN(CCO)c1ccc(N=Cc2c(O)n(C)c(=S)[nH]c2=O)cc1`?
ZTA counter: 29; EBNA-1 inhibitor: 12; pPAFAH inh: 37*; pPAFAH confirm: 3

What do the screens show for `O=C(c1cc2cc3ccc(Cl)cc3nc2o1)N1CCC2(CC1)OCCO2`?
ZTA counter: 12; PAFAH1B2 FP inh: 2; PAFAH1B3 inh: -1; PAFAH2 inh: 9; EBNA-1 inhibitor: 1; pPAFAH inh: 13

Results for Cc1cc(C(=O)OCC(=O)Nc2ccc(F)cc2)c(C)n1C1CC1 ?
ZTA counter: -14; PAFAH1B2 FP inh: 0; PAFAH1B3 inh: 5; PAFAH2 inh: 43*; pPAFAH inh: 7; PAFAH2 confirm: 25

How did Cc1ccc(CS(=O)(=O)Cc2ccc(C(=O)N3CCC4(CC3)OCCO4)o2)cc1 do in these assays?
ZTA counter: -4; PAFAH1B2 FP inh: 3; PAFAH1B3 inh: 2; PAFAH2 inh: 12; EBNA-1 inhibitor: 17; pPAFAH inh: 40*; pPAFAH confirm: 32*

Results for COc1cccc(CNCCc2cccc(F)c2)c1OC ?
ZTA counter: -2; PAFAH1B2 FP inh: 1; PAFAH1B3 inh: -4; PAFAH2 inh: -1; EBNA-1 inhibitor: 0; pPAFAH inh: -1

How did O=P(Oc1ccccc1)(Oc1ccccc1)C(O)c1ccc(Cl)cc1 (configuration not stated) do in these assays?
ZTA counter: 5; PAFAH1B2 FP inh: 2; PAFAH1B3 inh: 3; PAFAH2 inh: 14; EBNA-1 inhibitor: 3; pPAFAH inh: 8

What do the screens show for `N#Cc1ccccc1Cn1cc(C(=O)c2ccccc2F)c2ccccc21`?
ZTA counter: -6; PAFAH1B2 FP inh: -6; PAFAH1B3 inh: 5; PAFAH2 inh: -2; EBNA-1 inhibitor: -12; pPAFAH inh: 72*; pPAFAH confirm: 79*

What do the screens show for `O=C(COC(=O)Cc1ccccc1)Nc1ccc(SC(F)F)cc1`?
ZTA counter: -14; PAFAH1B2 FP inh: 2; PAFAH1B3 inh: 18; PAFAH2 inh: 2; EBNA-1 inhibitor: -10; pPAFAH inh: 36*; pPAFAH confirm: 29*

Results for CN(C)C1C(=O)C(C(N)=O)=C(O)C2(O)C(=O)C3=C(O)c4c(O)cccc4C(C)(O)C3C(O)C12 (configuration not stated) ?
ZTA counter: -3; PAFAH1B2 FP inh: 10; PAFAH1B3 inh: 26*; PAFAH2 inh: 26; EBNA-1 inhibitor: 6; pPAFAH inh: 73*; pPAFAH confirm: 7

How did CCN(CC)c1ccc(N=Cc2c(O)n(CCc3ccc(OC)c(OC)c3)c(=O)[nH]c2=O)cc1 do in these assays?
ZTA counter: 16; PAFAH1B2 FP inh: 1; PAFAH1B3 inh: -1; PAFAH2 inh: 3; EBNA-1 inhibitor: -3; pPAFAH inh: 19

Results for Cn1c(O)c(C(=N)COc2cccc(Cl)c2)c(=O)n(C)c1=O ?
ZTA counter: 7; PAFAH1B2 FP inh: 1; PAFAH1B3 inh: 8; PAFAH2 inh: 4; EBNA-1 inhibitor: 1; pPAFAH inh: 4

What do the screens show for `N#Cc1ccccc1Cn1cc(C(=O)c2cccs2)c2ccccc21`?
ZTA counter: -6; PAFAH1B2 FP inh: -3; PAFAH1B3 inh: 2; PAFAH2 inh: -4; EBNA-1 inhibitor: -5; pPAFAH inh: 72*; pPAFAH confirm: 75*
